# Bioassay records (PubChem)
# E coli growth-1 – bacterial growth inhibition, counter-screen for AddAB inhibitors | AID 449728 | 330,000 compounds, 0.27% hits | E. coli V3065 growth, OD600 absorbance, 18 h | inhibition, % at 11.9 µM;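 active means inhibition above the campaign's mean inhibition across all tested compounds plus 3 SD, cut at about 9.9% in these data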;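 further: uninfected addAB+ strain grown without phage in ampicillin broth; 0% = DMSO wells and 100% = ciprofloxacin 0.95 µg/ml wells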
# phage Ecoli inh – E. coli growth loss with phage present. 360,000 compounds, 0.26% hits. inhibition, % at 11.9 µM. growth absorbance. AID 651602; in the data active means inhibition above about 11%
# E coli growth-2 – E. coli growth inhibition; Escherichia coli growth, OD600, 23 h; active compounds read low; OD600 absorbance (concentration not given with the values); 330,000 compounds, 0.21% hits;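 active means OD600 absorbance below the run mean of sample wells minus 3.6 SD, in any replicate, cut at about 0.56 in these data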
# AddAB inh – less growth of phage-infected E. coli with AddAB; inhibition, % at 11.9 µM; E. coli expressing H. pylori AddAB, absorbance growth; 330,000 compounds, 0.29% hits; in the data active means inhibition above about 12%;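 further: 0% = vehicle wells of infected cells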
# Tat transport – blocks Tat-dependent protein export in E. coli | 340,000 compounds, 0.036% hits | inhibition, % at 10 µM | E. coli MC4100 TorA-mCherry Tat export, fluorescence;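 active means mean replicate inhibition at least 50% and at least half of replicates individually reaching 50%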;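 further: exported cargo escapes ClpAP degradation while cytoplasmic cargo is degraded and loses fluorescence; 0% = median of neutral control wells and 100% = median of NaSCN control wells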
# AddAB conf – growth loss of T4-infected E. coli expressing H. pylori AddAB, confirmed; inhibition, % at 11.9 µM; 880 compounds, 64% hits; shares compounds with AddAB inh; E. coli V3065 expressing H. pylori AddAB, T4 phage, OD; T4 phage with gene 2 nonsense mutations;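 active means mean inhibition above a set limit taken from the earlier primary screen, cut at about 13% in these data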;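 further: higher means less bacterial growth since AddAB block lets phage replicate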
# RecBCD counter – reduces growth of phage-infected RecBCD+ E. coli, AddAB inhibitor counter-screen. shares compounds with AddAB inh. E. coli V66 + mutant T4 phage, OD growth. inhibition, % at 11.9 µM. 880 compounds, 73% hits. AID 488955;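 active means mean inhibition above the mean of solvent-only control wells plus 3 SD, cut at about 4% in these data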;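 further: optical density read after an 18 h incubation at 37 °C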
# bact viab count – counter-screen for AddAB inhibitors: inhibitors of bacterial viability. absorbance (AddAB counterscreen). shares compounds with AddAB inh. 880 compounds, 35% hits. AID 488956. inhibition, % at 11.9 µM; in the data active means inhibition above about 25%
# Numbers without * were called inactive; x = not tested or not shown. Sampled rows, rich in hits. Any-hit rate of the full collection: about 0.5%.
SMILES,E coli growth-1,phage Ecoli inh,E coli growth-2,AddAB inh,Tat transport,AddAB conf,RecBCD counter,bact viab count
O=C(NCc1ccco1)c1ccc([N+](=O)[O-])o1,9.5,8.4,x,34.6*,-2.4,75.8*,6.6*,15.3
CC(=O)c1ccc(NC(=O)c2ccc(NC(=O)c3ccco3)cc2)cc1,2.4,x,0.693,3.2,2.9,x,x,x
COc1ccccc1NS(=O)(=O)c1ccc(NN=Cc2c(C)nn(-c3ccccc3)c2N2CCCC2)c([N+](=O)[O-])c1,x,x,0.763,x,x,x,x,x
CC1CCCN(Cc2nc3c(c(=O)n(C)c(=O)n3C)n2Cc2c(F)cccc2Cl)C1 (configuration not stated),16.2*,-1.2,0.784,98.6*,-11.0,-1.2,0.7,-1.6
COc1ccc(CNC(=O)CC(C)=NNC(=O)C(c2ccccc2)c2ccccc2)cc1,x,x,0.721,x,x,x,x,x
COc1ccc(-c2nc(Cn3c(SCc4cccc(F)c4)nc4ccncc43)c(C)o2)cc1OC,82.5*,0.0,0.725,96.1*,6.5,-3.0,-0.9,-2.0
CCCCN1CC(=O)N2C3c4ccccc4OCC3C(C(=O)OCC)[C@]2(C)C1=O (some centres not stated),x,x,0.665,x,x,x,x,x
CCCC(=C1c2ccccc2C(=O)N1c1ccccc1)c1ccc(OC2CCCCO2)cc1 (configuration not stated),x,x,0.705,x,x,x,x,x
CC(=O)Nc1ccc(SCC(C)CN2CCC(O)CCC2=O)cc1 (configuration not stated),x,x,0.659,x,x,x,x,x
CCn1cc(C(=O)OCc2ccccc2)c(=O)c2ccc(C)nc21,-1.0,-0.9,0.607,3.0,-0.2,x,x,x
COC(=O)c1cccc(Cn2c(Cl)c(C=NNc3ccccc3C)sc2=O)c1,x,x,0.716,x,x,x,x,x
COc1ccc(-c2nnc3ccc(SCC(=O)N4CCCCC4)nn23)cc1OC,47.7*,2.2,0.74,97.3*,1.6,-1.9,-1.6,-3.8
CCCN1CCN(C(=O)c2cc3c(s2)-c2ccccc2OC3)CC1,12.6*,7.9,0.719,15.0*,1.3,22.5*,7.3*,15.8
CC1(C(=O)N/N=C/c2ccccc2)CC1(Br)Br (configuration not stated),97.4*,-3.4,x,97.0*,1.5,-1.8,-0.5,-3.8
CC(C)N1C(=O)C2C(c3ccccc3O)NC(C)(C(=O)O)C2C1=O (configuration not stated),2.8,1.2,0.739,15.1*,12.6,0.4,0.6,-1.9
Nc1ccc2ncccc2c1N,-4.8,1.7,0.664,-1.9,3.6,x,x,x
CC(NC(=O)OCc1ccccc1)c1nnc(C(C)NC(=O)OCc2ccccc2)o1 (configuration not stated),x,x,0.683,x,x,x,x,x
NC1C2CN(c3nc4c(cc3F)c(=O)c(C(=O)O)cn4-c3ccc(F)cc3F)CC12 (configuration not stated),97.6*,x,0.0445*,100.2*,109.2*,98.7*,99.6*,100.6*
Cc1ccc(Oc2ncccc2C=NOCc2ccc(Cl)cc2Cl)cc1,x,x,0.759,x,x,x,x,x
COc1ccc(CCNC(=O)CC(NC(=O)c2ccccc2Cl)c2ccccc2)cc1 (configuration not stated),-1.2,1.8,0.709,0.3,-0.4,x,x,x
O=C(NC(Cc1ccc2c(c1)OCO2)C(=O)NC(Cc1ccccc1)C(=O)O)c1ccccc1 (configuration not stated),93.4*,0.9,0.695,97.1*,-1.5,-2.7,1.2,-1.1
CC(=O)N1CCN(c2ccc(NC(=O)c3ccc([N+](=O)[O-])o3)cc2Cl)CC1,5.1,5.8,0.624,14.0*,-3.9,56.2*,4.9*,15.0
O=C(COC(=O)c1ccc([N+](=O)[O-])s1)c1ccc[nH]1,9.3,2.8,x,12.4*,-9.0,67.8*,3.0,10.4
COc1cc(C=C(NC(=O)c2ccccc2)C(=O)Nc2cccc(O)c2)c([N+](=O)[O-])cc1OC,x,x,0.726,x,x,x,x,x
FC(F)Sc1ccc(NC(=S)NC(c2ccccc2)c2ccccc2)cc1,5.8,5.4,0.697,7.9,-2.6,x,x,x
SMILES,E coli growth-1,phage Ecoli inh,E coli growth-2,AddAB inh,Tat transport,AddAB conf,RecBCD counter,bact viab count
COc1ccc(C2=CC(=O)CC(c3ccc(OC)c(OC)c3)C2)cn1 (configuration not stated),x,x,0.704,x,x,x,x,x
O=C(Cn1cc(C(=O)c2ccco2)c2ccccc21)Nc1ccccc1F,10.9*,10.0,0.663,12.8*,-4.9,10.6,11.1*,11.3
CC1=NN(C(N)=S)C(=O)C1N=Nc1c(Br)cc(Br)cc1Br (configuration not stated),13.5*,10.3,x,13.5*,3.5,26.3*,13.5*,25.7*
O=[N+]([O-])c1cc([N+](=O)[O-])c2cccnc2c1Oc1ccccc1O,-9.9,0.8,0.692,4.8,2.2,x,x,x
COc1ccc(-c2nnc(NC(=O)c3ccc(F)cc3)o2)cc1,5.3,3.8,0.549,15.2*,7.1,17.5*,12.4*,4.5
CC(C)(C)c1nnc(NN=Cc2ccccc2O)n(N)c1=O,x,x,0.624,x,x,x,x,x
COC(=O)c1nn(-c2ccccc2)c(Cl)c1C=NO,x,x,0.667,x,x,x,x,x
O=C(Nc1ccccc1Cl)c1ccc([N+](=O)[O-])o1,23.9*,8.6,0.571,31.3*,-17.2,92.2*,10.4*,28.9*
CC(C)CCN(C)C1CCN(C(=O)Nc2c(F)cccc2F)CC1,4.8,3.7,0.722,27.6*,-0.7,-3.4,1.1,-1.3
COc1cc(NC(=O)c2ccc([N+](=O)[O-])o2)ccc1NC(=O)c1ccco1,11.7*,8.2,0.693,16.4*,-3.1,73.8*,6.7*,22.0
CC(Sc1ccsc1[N+](=O)[O-])C(=O)NCc1ccco1 (configuration not stated),7.2,5.6,0.693,14.3*,-4.4,23.0*,1.9,10.7
COc1ccc(OCc2cc(C(=O)N(C)C3CCOC3)no2)c(Cl)c1 (configuration not stated),-0.1,1.9,0.653,2.1,-8.4,x,x,x
COC(=O)C1=C(C)N(Cc2ccccc2C(F)(F)F)C(=NCc2cccc(C(F)(F)F)c2)NC1c1ccc(C(F)(F)F)cc1 (configuration not stated),x,4.7,x,x,x,x,x,x
CCOC(=O)C1C2COc3ccc(OC)cc3C2N2C(=O)CN(Cc3ccc(OC)cc3)C(=O)[C@@]12C (some centres not stated),x,x,0.69,x,x,x,x,x
Cc1ccc(S(=O)(=O)CCC(=O)NNC(=O)CN(C)S(=O)(=O)c2ccc(C)cc2)cc1,-1.4,3.3,0.664,-0.5,3.2,x,x,x
C/C(=N\OCc1nc2ccccc2c(=O)n1/N=C/c1cc([N+](=O)[O-])ccc1O)c1ccccc1,8.7,2.7,x,12.6*,-4.5,-1.6,2.2,0.2
Cc1ccc(NC(=O)CCNC(=O)c2ccco2)cc1,5.3,1.3,0.686,14.6*,-16.1,6.3,3.6,7.6
Cc1cccnc1NC(=O)c1ccc([N+](=O)[O-])o1,24.4*,12.2*,0.585,92.1*,-4.5,90.8*,11.7*,24.5
C/C(=C\C(=O)OCCCCCCCCC(=O)O)C[C@@H]1OC[C@H](C[C@@H]2O[C@H]2[C@@H](C)[C@H](C)O)[C@@H](O)[C@H]1O,6.3,9.5,x,17.8*,127.6*,7.1,18.3*,2.0
